High-throughput results deposited in PubChem by National Center for Advancing Translational Sciences (NCATS).
Rab9 promoter act: activators of Rab9 promoter. AID 485297. Huh7 Rab9 promoter-luciferase reporter, luminescence, 24 h. Potency, µM (titrated, usually from 9.22 µM), inactives show top-dose activation, negative = inhibition, actives largely listed as activators. 320,000 compounds, 2.8% hits; further: % of control where 0% means no effect; nearly all actives have a fitted effect of over 60% in size
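Measured in stably transfected Huh7 cells bearing a Rab9 promoter–luciferase construct: 24 h compound treatment at 37 °C, followed by luminescence detection.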
SMN2 splice up: increases expression of the SMN2 splice variant. HEK293 SMN2-luciferase splicing reporter, luminescence, 30-36 h. Potency, µM (doses to about 46.1 µM), inactives show at the highest dose activity change, positive = activation, actives largely listed as activators. 210,000 compounds, 2.8% hits; further: % of control where 0% means no effect; nearly all actives have a fitted effect of over 55% in size
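HEK293 cells carry an SMN2 minigene-luciferase reporter in which exon 7 inclusion puts luciferase in frame. Cells were seeded at 2000 cells/well, attached for 10-12 hours, then exposed to compounds for 30-36 hours at 37C before ONE-Glo luminescence.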
FLuc modulator: inhibits or activates purified firefly luciferase, miR-21 counter-screen. Potency, µM (highest dose often 57.5 µM), for inactives: top-dose activity change, negative = inhibition, usual class: inhibitors. purified FLuc, Km substrates, luminescence inhibition. AID 588342. 360,000 compounds, 6.9% hits;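 further: plate controls were vehicle for no effect and reference inhibitor for full effect; nearly all actives have a fitted effect of over 55% in size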
Target sequence (P08659 whole entry, looked up): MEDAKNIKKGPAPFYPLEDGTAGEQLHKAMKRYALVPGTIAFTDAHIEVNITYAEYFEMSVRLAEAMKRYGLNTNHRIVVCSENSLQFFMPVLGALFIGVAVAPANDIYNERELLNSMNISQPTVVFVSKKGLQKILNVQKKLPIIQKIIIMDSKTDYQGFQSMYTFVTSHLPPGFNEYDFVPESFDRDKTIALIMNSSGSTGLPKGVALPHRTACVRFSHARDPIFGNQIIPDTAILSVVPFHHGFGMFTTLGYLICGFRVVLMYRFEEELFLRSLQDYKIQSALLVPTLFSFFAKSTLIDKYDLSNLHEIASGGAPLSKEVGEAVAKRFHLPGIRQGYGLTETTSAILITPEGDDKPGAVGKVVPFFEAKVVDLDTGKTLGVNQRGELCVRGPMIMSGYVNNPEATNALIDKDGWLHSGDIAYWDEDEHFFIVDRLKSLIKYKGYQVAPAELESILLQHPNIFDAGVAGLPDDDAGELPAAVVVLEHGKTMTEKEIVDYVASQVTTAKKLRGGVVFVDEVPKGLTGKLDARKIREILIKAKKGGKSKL
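Purified P. pyralis luciferase (10nM final) with 10uM D-luciferin and 10uM ATP (Km levels) in 50mM Tris acetate pH 7.5, 10mM Mg acetate, 0.01% Tween-20, 0.05% BSA; qHTS 6-point titration, ~60 µM downward; luminescence read.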
NPC1 prom act: activators of NPC1 promoter; Huh7 NPC1 promoter luciferase reporter, 24 h; Potency, µM (top dose mostly 9.22 µM), inactives show at the highest dose activation, usual class: activators; 320,000 compounds, 2.4% hits; AID 485313; further: % of control where 0% means no effect; nearly all actives have a fitted effect of over 60% in size
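Quantitative HTS used a cell-based reporter: Huh7 cells stably bearing the NPC1 promoter upstream of luciferase were treated with compounds for 24 h, and promoter activation was read as luminescence.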
ELG1 genotoxic: inducers of genotoxicity in HEK293T ELG1-luciferase cells; 330,000 compounds, 1.3% hits; Potency, µM (highest dose often 46 µM), without a hit: top-dose activity change, positive = activation, hits mostly activators; HEK293T ELG1-luciferase reporter, luminescence, 16 h; further: % of control where 0% means no effect; nearly all actives have a fitted effect of over 60% in size
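ELG1-luciferase HEK293T cells, 2,000/well; compound pinned in; 16 hr, 37 °C, 5% CO2; ONE-Glo, 30 min RT; luminescence on CCD imager.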
Active calls of the source: *; [ ] = another dose, or the depositor's remark. A selection: hits, their analogues and other compounds. The true share with any hit is near 7.4%. The call rests on the fitted dose curve; in most records, active means well fitted curve in the direction sought with a large enough effect; inconclusive means small, poorly fitted or top-dose-only effect, or another doubt; inactive means no such curve, though single readings can be large; an effect the other way counts as inactive or inconclusive. Potency means the concentration at half of the fitted maximal effect.

For CN1CCN(c2ccc(-c3ccc4ccccc4n3)cc2)CC1 the results were Rab9 promoter act -38.9%, SMN2 splice up -64.7%, FLuc modulator 0.12µM*, NPC1 prom act -33.8% and ELG1 genotoxic -16.0%.
Cc1cc(C(=O)Nc2cccc([N+](=O)[O-])c2C)cs1 was read as Rab9 promoter act 12.9%, FLuc modulator -15.7%, NPC1 prom act 8.1% and ELG1 genotoxic 10.2%.
`CCCCn1nc2cc(C(=O)NCCc3cccs3)ccc2c1OCC` gave Rab9 promoter act 21.5%, SMN2 splice up 9.1%, FLuc modulator -14.9%, NPC1 prom act inconclusive and ELG1 genotoxic 4.5%.
`CCC(Cc1ccccc1)NC(=O)c1ccc2nc(N3CCOCC3)sc2c1` (configuration not stated) gave Rab9 promoter act 5.1%, FLuc modulator 3.2%, NPC1 prom act -3.4% and ELG1 genotoxic 0.2%.
For c1ccc2c(c1)CCN(c1nc3cc4c(cc3s1)OCCO4)C2 the results were Rab9 promoter act inconclusive, FLuc modulator 0.107µM*, NPC1 prom act inconclusive and ELG1 genotoxic inconclusive.
Cc1ccc(NC(=O)Nc2ccc3snnc3c2)cc1C was read as SMN2 splice up 0.9% and FLuc modulator 23.9µM*.
Screening O=C(O)c1cccc(CSc2n[nH]c(-c3ccc(Cl)cc3Cl)n2)c1 returned Rab9 promoter act -0.8%, SMN2 splice up 3.2%, FLuc modulator 26.9µM*, NPC1 prom act -1.9% and ELG1 genotoxic 6.7%.
Screening COCCN1C(=O)C(=O)/C(=C(/O)c2ccc(S(=O)(=O)N3CCOCC3)cc2)C1c1cccc([N+](=O)[O-])c1 (configuration not stated) returned Rab9 promoter act -6.2%, FLuc modulator 1.6%, NPC1 prom act -3.8% and ELG1 genotoxic 0.5%.
For COc1ccc(-c2cc(C(=O)N3CCCCC3)no2)cc1OC the results were Rab9 promoter act inconclusive, SMN2 splice up 14.3%, FLuc modulator inconclusive, NPC1 prom act inconclusive and ELG1 genotoxic inconclusive.
`O=C(CNC(=O)c1ccccc1)OCc1nc2ccccc2s1` gave Rab9 promoter act 6.8%, FLuc modulator 9.53µM*, NPC1 prom act 8.0% and ELG1 genotoxic inconclusive.
For O=C(Nc1nc(SCc2ccc(F)cc2)ns1)c1ccco1 the results were Rab9 promoter act 20.5%, SMN2 splice up 17.8µM*, FLuc modulator 21.3µM*, NPC1 prom act 13.0% and ELG1 genotoxic 13.3%.
Cc1ccccc1CN(C)C(=O)c1ccc2ccccc2n1 was read as Rab9 promoter act -1.9%, FLuc modulator 0.2%, NPC1 prom act -0.6% and ELG1 genotoxic -2.7%.
Screening Cc1ccc(-c2csc(=S)[nH]2)cc1 returned Rab9 promoter act inconclusive, FLuc modulator inconclusive, NPC1 prom act 3.16µM* and ELG1 genotoxic inconclusive.
Screening O=C(c1ccc(F)cc1)c1ccc(N2CCCC2)cc1 returned Rab9 promoter act inconclusive, FLuc modulator 12µM*, NPC1 prom act inconclusive and ELG1 genotoxic 14.1µM*.
COC(=O)C1=C(C(=O)OC)[C@@H]2N(Cc3ccccc3)c3ccccc3[C@@]23C[C@@H](C(=O)OC)N(C(=O)c2ccco2)C3=N1 was read as SMN2 splice up -3.3%[9.22 µM].
For Cc1ccc(NC(=O)CN(C)S(=O)(=O)c2ccc3c(c2)CCC(=O)N3)c(C)c1 the results were SMN2 splice up -14.7% and FLuc modulator 5.5%.
Screening COc1ccccc1NC(=O)NCCC1=CCCCC1 returned Rab9 promoter act -1.4%, FLuc modulator inconclusive, NPC1 prom act -2.2% and ELG1 genotoxic -3.8%.
Screening O=C(CNC(=O)c1ccccc1F)OCCCOC(=O)CNC(=O)c1ccccc1F returned Rab9 promoter act 10.8%, FLuc modulator -1.8%, NPC1 prom act -1.0% and ELG1 genotoxic 0.0%.
CN(C)Cc1ccccc1-c1cc(N(C)C)ncn1 was read as SMN2 splice up -0.8%.
For CCC(=O)Nc1ccc(C(=O)NNC(=O)c2cccs2)cc1 the results were Rab9 promoter act 2.4%, SMN2 splice up 2.4%, FLuc modulator 3.7%, NPC1 prom act 0.9% and ELG1 genotoxic 6.5%.
CCc1ccccc1OCC(=O)NNCC(=O)Nc1cccc(C#N)c1 was read as Rab9 promoter act -0.5%, FLuc modulator -1.3%, NPC1 prom act 1.7% and ELG1 genotoxic 1.1%.
Screening Cc1nc(NC2CCCCC2)c2nc(-c3ccccc3)n(CC3CCN(C)CC3)c2n1 returned SMN2 splice up 0.0%.
